Assay results as given in PubChem BioAssay (NCI).
About 79,000 compounds went through this panel and 15% of them were active in at least one assay; those are over-represented in the sample as a whole. Rule as the data show it: active = growth inhibition above about 70%; inactive = the rest.

Legend:
[1] = NCI Yeast Anticancer Drug Screen. Data for the rad50 strain (AID 155);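 also: 0% = growth of vehicle-only cultures of the same strain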; settings: S. cerevisiae rad50 strain growth inhibition; at 50.0 µM; active compounds read high
Method in brief: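 Yeast carrying a defined DNA repair defect were exposed to test compounds, and growth was compared with vehicle-treated controls to give percent inhibition.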

[2] = NCI Yeast Anticancer Drug Screen. Data for the mec2-1 strain (AID 157); settings: S. cerevisiae mec2-1 strain, at 50.0 µM, active compounds read high
Method in brief: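 Using mec2-1 yeast: add compound, measure growth, express inhibition versus vehicle-treated cultures.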

[3] = NCI Yeast Anticancer Drug Screen. Data for the sgs1 mgt1 strain (AID 161);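 also: 0% = growth of cultures given vehicle only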; settings: S. cerevisiae sgs1 mgt1 strain, at 50.0 µM, active compounds read high
Method in brief: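 This yeast growth screen uses a strain with defined DNA-repair lesions; compound-treated growth is compared with vehicle-treated growth.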

[4] = NCI Yeast Anticancer Drug Screen. Data for the cln2 rad14 strain (AID 165);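 also: 0% = growth equal to vehicle treated cultures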; settings: S. cerevisiae cln2 rad14 strain, at 50.0 µM, active compounds read high
Method in brief: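 Yeast strain cln2 rad14, bearing defects in cell cycle control and DNA repair, serves as the test system; values reflect growth inhibition compared with vehicle.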

[5] = NCI Yeast Anticancer Drug Screen. Data for the bub3 strain (AID 167); settings: S. cerevisiae bub3 mutant strain, at 50.0 µM, active compounds read high
Method in brief: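 Compounds were applied to a genetically altered yeast strain carrying a cell-cycle control defect. Growth inhibition was scored against vehicle-treated controls.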

[6] = NCI Yeast Anticancer Drug Screen. Data for the mlh1 rad18 strain (AID 175); settings: S. cerevisiae mlh1 rad18 strain growth inhibition; at 50.0 µM; active compounds read high
Method in brief: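 Steps: expose repair-defective yeast to compound; measure growth; express inhibition against vehicle-treated controls.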

Measured: growth inhibition

O=C(Nc1cc(C(=O)Nc2cccc(S(=O)(=O)O)c2)cc(C(=O)Nc2cccc(S(=O)(=O)O)c2)c1)c1cccc(C(=O)Nc2cc(C(=O)Nc3cccc(S(=O)(=O)O)c3)cc(C(=O)Nc3cccc(S(=O)(=O)O)c3)c2)c1
inactive: [1] -0.1% | [2] -0.1% | [3] -15.4% | [4] 3.4% | [5] 4.8% | [6] -5.55%

COc1ccc(NC(=S)NN=C(C)c2cccc(C(C)=NNC(=S)Nc3ccc(OC)cc3)n2)cc1
inactive: [1] -26.1% | [2] -23.1% | [3] 5.15% | [4] -15.7% | [5] -14.3% | [6] 1.95%

CCc1ccc(-n2c(C)nc3[nH]cc(C)c3c2=N)cc1
inactive: [1] -13.6% | [2] -3.35% | [3] -11.9% | [4] -12.3% | [5] -2.65% | [6] -10.4%

CC(C(=O)c1ccncc1)c1ccccn1 (stereo not given)
inactive: [1] 1.85% | [2] 6.65% | [3] -25.4% | [4] -18.9% | [5] -12.9% | [6] 3.5%

C=CCOCOC(C)C(=O)OCC (stereo not given)
inactive: [1] -10.5% | [2] 6.6% | [3] -8.35% | [4] -26.7% | [5] -9.2% | [6] 6.45%

CC(C)CSc1nc(N)nc2c1ncn2CC(C)C
inactive: [1] -8.65% | [2] -6.4% | [3] 32.7% | [4] -21.7% | [5] 29.4% | [6] 18.9%

S=C(Sc1nc2ccccc2[nH]1)Sc1nc2ccccc2[nH]1
inactive: [1] 16.9% | [2] -4.05% | [3] 10.2% | [4] -34.9% | [5] 8.95% | [6] 24.6%

C=C1CC(C)(COc2cc(=O)oc3ccccc23)OC1=O (stereo not given)
inactive: [1] 51% | [2] 30.3% | [3] 53.2% | [4] 38.5% | [5] 25.6% | [6] 40.5%

CC(=O)OC1COC(n2cnc3c(N)ncnc32)C(OC(C)=O)C1OC(C)=O (stereo not given)
inactive: [1] 5.3% | [2] -5.15% | [3] 2.3% | [4] -26.1% | [5] 1.2% | [6] -4.2%

Clc1ccc(CN2COc3c(ccc4ccccc34)C2)cc1Cl
inactive: [1] 1.65% | [2] 15.2% | [3] 17.6% | [4] 9.65% | [5] 7.1% | [6] 13.8%

CC(=O)Nc1nc2c(s1)CCc1ccccc1-2
inactive: [1] 49.4% | [2] 13.8% | [3] 12.8% | [4] 5.6% | [5] 10.1% | [6] 15.2%

C/C(C=C1C(=O)NC(=S)NC1=O)=C\c1ccccc1
inactive: [1] 13.5% | [2] -2.55% | [3] 8.35% | [4] -4.55% | [5] -8.5% | [6] 14.1%

N#CC1=C(c2ccccc2)NNC(c2ccc(Cl)cc2)CC1=O (stereo not given)
inactive: [1] -18.1% | [2] -1.45% | [3] 2.4% | [4] 6.8% | [5] -22.6% | [6] 36.5%

CC(COc1ccccc1)OC=O (stereo not given)
inactive: [1] 10.6% | [2] -2.65% | [3] 8.2% | [4] -24.4% | [5] -13.8% | [6] 8.65%

CCOC(OCC)c1ccccc1C
inactive: [1] 27.9% | [2] 9.3% | [3] 8.25% | [4] -36.5% | [5] 15.2% | [6] 20.4%

O=C(OCC1OC(C2N(c3ccccc3)CCN2c2ccccc2)C(OC(=O)c2ccccc2)C1OC(=O)c1ccccc1)c1ccccc1 (stereo not given)
inactive: [1] 0.85% | [2] 6.5% | [3] -26.4% | [4] -7.45% | [5] -11.9% | [6] 9.7%

CSC(=N/N=C(\C)c1ccccn1)SC
inactive: [1] 0.45% | [2] 6% | [3] 5.3% | [4] -46.2% | [5] -11.7% | [6] 5.85%

CCC(C)N=Cc1ccccc1O.CCC(C)N=Cc1ccccc1O.[Cu] (stereo not given)
inactive: [1] 33.7% | [2] -10.3% | [3] 28.4% | [4] -44.7% | [5] 2.1% | [6] 11.2%

c1ccc(C(N2CCNCC2)N2CCNCC2)cc1
inactive: [1] -2.05% | [2] 8% | [3] 10.1% | [4] -3.6% | [5] -9.3% | [6] 17%

CCC(C)(C#N)OC(C)=O (stereo not given)
inactive: [1] -3.75% | [2] -26.6% | [3] -8.4% | [4] -6.85% | [5] 4.6% | [6] 8.45%

CC(=O)Nc1ccc2nc(/C=C/c3ccc(N(C)C)cc3)c(=O)oc2c1
inactive: [1] 38.5% | [2] 18.6% | [3] 25.5% | [4] 16.7% | [5] 20.1% | [6] 29.9%

CCC(=O)Nc1cc(C)c(C)cc1C
inactive: [1] 4.75% | [2] -10.2% | [3] -2.2% | [4] -42% | [5] 6.6% | [6] -8.4%

Cc1cc(C(=O)C[n+]2ccccc2)c(CN2C(=O)c3ccccc3C2=O)c(=O)n1C
inactive: [1] 14.8% | [2] -14.3% | [3] -3.9% | [4] -19.1% | [5] 6.3% | [6] 6.55%

COc1ccc(CCN=C(C)c2cc(Cl)cc(Cl)c2O)cc1OC
inactive: [1] 31.1% | [2] 16.2% | [3] 7% | [4] 19.3% | [5] -0.4% | [6] 13.9%

CCOC(NCc1ccc(OC)c(OC)c1)OCC
inactive: [1] 3.6% | [2] -11.8% | [3] 6.45% | [4] 3.55% | [5] 17.1% | [6] 11.3%

Cc1ccc(S(=O)(=O)CCS(C)(=O)=O)cc1
inactive: [1] -0.5% | [2] 2.2% | [3] 13.2% | [4] 21.8% | [5] -13.7% | [6] -11.2%

O=C(O)c1cccc(=O)o1
inactive: [1] -3.35% | [2] -16.3% | [3] -11.3% | [4] 3.35% | [5] 7.1% | [6] -1.65%

O=c1cc(C(O)C(O)C(O)C(O)CO)[nH]c(=O)[nH]1 (stereo not given)
inactive: [1] 2.4% | [2] 7.1% | [3] 9% | [4] 24.9% | [5] -5.05% | [6] -4.6%

CC(C)=CC(=O)OC1C2C(CC(C)C3C(O)CC(=O)C13C)OC(=O)C2C (stereo not given)
inactive: [1] -0.3% | [2] -44.3% | [3] -0.2% | [4] 17.8% | [5] -27.9% | [6] -16.9%

CCCCC(CC)C(=S)N1CCOCC1 (stereo not given)
inactive: [1] 0.95% | [2] -30.4% | [3] -18.8% | [4] 7.25% | [5] -4.65% | [6] -9.25%

CC1(C)OC[C@@H](O)[C@H](C#N)CO1
inactive: [1] 17.6% | [2] 27.6% | [3] 3.75% | [4] 19.6% | [5] -0.95% | [6] -18.1%

[Cl][Pt+2][Cl].[NH-]CC1(C[NH-])CCC1
inactive: [1] 1.1% | [2] 1.5% | [3] 9.2% | [4] 9% | [5] -18.9% | [6] -40%

C=Cc1ccc(C)[n+](C[Si](C)(C)O[Si](C)(C)C[n+]2cc(C=C)ccc2C)c1
inactive: [1] -18.9% | [2] -11.1% | [3] -26.1% | [4] -4.2% | [5] -10.8% | [6] 9%

C/C([O-])=C(/c1nc(-c2ccc([N+](=O)[O-])o2)no1)[n+]1cc(C)ccc1C
inactive: [1] 19.3% | [2] 14% | [3] 18.9% | [4] 21.3% | [5] 7.55% | [6] 16.1%

COCCOC(=O)CO
inactive: [1] 4.35% | [2] 3.85% | [3] -4.7% | [4] 2.25% | [5] 7.8% | [6] 5.5%
